Results from the supplement of paper PMC11417369.
± gives the standard deviation of the averaged measurements. In all, about 25,000 sequences were measured (“ln(normalized median fluorescence intensity)”: median about 8.6, highest 2% from about 10 on). Many of the other results were omitted from the sample, so the highest values are more common in it than they were.

Test system: PfAP2-EXP AP2 domain (GST-tagged)
Test: gcPBM binding intensity (ln(normalized median fluorescence intensity)); higher = stronger DNA binding
Summary of the method: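 After 1 h on an Agilent 4 × 180k array of primer-extended double-stranded 36-bp intergenic genomic probes and negative controls, bound GST-tagged P. falciparum DNA-binding domains were detected with Alexa488 anti-GST antibody and scanned at 488 nm. The domains had been expressed in E. coli, and binding took place in 1× PBS with 1% milk, 0.2 mg/ml BSA, 0.5% salmon testes DNA and 0.03% Triton X-100. Binding intensity is the highest Masliner-normalised natural-log median intensity across replicate spots of either probe orientation.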

Sequence | gcPBM binding intensity (ln)
AAGATGGTAAAGAATTGTACGCGCATATATATATTT [XGTACX_site3904] | 9.69 ± 0.42
TATATTCTTTTAAACAGTACACACACACATATATAT [XGTACX_site1701] | 8.96 ± 0.44
TATATAATTGTCTTCACACACACATATATATATATA [CACACA_site2744] | 10 ± 0.3
AAAAAAAAAAAACACACACACATATATATATATATA [CACACA_site732] | 10.2 ± 0.38
GTTATACATTTGAAAAGTACTCATGATTTTTTTTTT [XGTACX_site8177] | 8.75 ± 0.45
TATATATATAAATACACACACACAAAAAAAAAAAAA [CACACA_site4930] | 8.6 ± 0.34
ATGCAATAATAATATTGTACGCATATATTTTTTACT [XGTACX_site3384] | 8.41 ± 0.3
ATTGCGTGATAATAATGTACAAAAAGTAATTTATAT [XGTACX_site8339] | 8.48 ± 0.45
AAAAAAAAAAGACACACACACATATAAATATAAATA [CACACA_site6899] | 8.75 ± 0.38
CACCCCCACAGACACACACACACACCCACATATATA [CACACA_site365] | 9.27 ± 0.39
TTATTCATACAATATCGTACATATATATATATATAT [XGTACX_site1185] | 10.2 ± 0.33
TTTTAAACAAGACACACACACATATATATATATATA [CACACA_site925] | 10.2 ± 0.35
ACCATACATACATACACACACACACCCATATATATA [CACACA_site2917] | 8.94 ± 0.45
AAAATAAAAAGAAAAAATAAAAAGAAAAAATAAAAA [CACACA_negctrl_site120] | 8.33 ± 0.44
TACATACACAGACACACACACATATATATATATATA [CACACA_site3557] | 10.2 ± 0.2
TATCATTTATATATGTGTACTTATTTATTTATTTAT [XGTACX_site7961] | 8.82 ± 0.45
TATATATATATATAGGTGCAATATTGAAAAAATATC [GTGCAC_site9535] | 10.3 ± 0.21
ATATATATATATATATGTACATACATACAATCATAT [XGTACX_site6410] | 10.3 ± 0.45
AAAATTAATAAATAAACACACATATATATATATATA [CACACA_site2598] | 10.1 ± 0.44
AATAAATATATATACACACCCATATATATATATATA [CACACA_site2595] | 10.1 ± 0.42
AATTGCTCGATATATGCACACAGTTTTGTTATTTTT [CACACA_site8465] | 8.94 ± 0.36
AGCCTCGGGGTCATATATATATATATATATATATAT [CACACA_negctrl_site512] | 10.2 ± 0.53
TCTTATTCAAACGTAAAACGAAGAAGAAAAAAAAAA [CACACA_negctrl_site149] | 8.49 ± 0.41
TATATATATATAAAGGTGCATATCTTTACGTATGTC [GTGCAC_site9665] | 9.99 ± 0.11
AAAAAAAAAAAAAAAACACACATACACCCCCACCCA [CACACA_site9117] | 10.4 ± 0.3

Sequence | gcPBM binding intensity (ln)
TTTGTAATAACATATGCATGTTCAAAAAATAAAATA [TGCATGCA_site817] | 8.4 ± 0.36
CATTATAAGAAACACACACACATATATATATATATA [CACACA_site1051] | 10.2 ± 0.47
ATATATATTATATATTGTACATATTATATTCATTAT [XGTACX_site1766] | 8.57 ± 0.3
AACATTATAGGACACACACACACATATATATATATA [CACACA_site4721] | 10.3 ± 0.13
AAAAAAAAAAAAAAATGTACATAAAAATGATATAAT [XGTACX_site4096] | 8.7 ± 0.55
AAGAATATAATCTTCACACATATATATATATATATA [CACACA_site5927] | 10.2 ± 0.33
TTTTTTTTTTTTTTTTTTTTTTTATGTTCTTAAAAA [GTGCAC_negctrl_site62] | 8.02 ± 0.67
AAAAAAAAAAAAAAAGCACACATATAAATATGAATA [CACACA_site8391] | 8.41 ± 0.24
ATATATATATATATATGTACACAGGACAATAATCCT [XGTACX_site6383] | 10.2 ± 0.33
AAAAAAATCACATAAAATACTTTATTTTATATTATA [GTGCAC_negctrl_site372] | 7.89 ± 0.36
CAAGAATAAAAATACAAGCACACATGTATGAAATAT [CACACA_site3214] | 8.91 ± 0.42
CACAAAAATGTAATCACACATATATATATATATATA [CACACA_site5818] | 10.1 ± 0.38
CCTAAAGTGTAAAATTCACACACATATATATATATA [CACACA_site8385] | 10.2 ± 0.44
TATACACATATTTTTACACACATATTTTTTCATATA [CACACA_site7244] | 8.7 ± 0.38
AAGGTTTTGGGTTTTAATTAATTTAATATGATTATA [XGTACX_negctrl_site147] | 8.46 ± 0.59
AATAACCACGGACACACACACATATATATATATATA [CACACA_site5873] | 10.2 ± 0.46
TTTGAAATGATATATAAACACACATATATATATATA [CACACA_site9170] | 10.3 ± 0.4
CATACACATATATATTGTACACATATATGTATGTAT [XGTACX_site4030] | 8.45 ± 0.28
ACATAATATACTATTGTGCACATATATATATATATA [GTGCAC_site9761] | 10.1 ± 0.45
AGTTTCCATATGAGGTGTACATATATAATTTATTAT [XGTACX_site2369] | 8.72 ± 0.4
TACCTATACAGACACACACACACACGCCCACAAAAA [CACACA_site6375] | 8.77 ± 0.35
ATTTATTTTCTGTGTACACATATGTTGGGTATTTTA [CACACA_site5902] | 9.14 ± 0.45
TTTTTTTTTTTGTTTTGTACATAAATTGCAACCAAT [XGTACX_site8949] | 8.73 ± 0.57
AAAAAAAAAAATATCACACACACATAAATATAAACA [CACACA_site7138] | 8.6 ± 0.61
TATATATATATATATGTGCACATTTTATTAAAATGT | 10.2 ± 0.34
